Hits are enriched below; roughly 3.8% of the tested compounds scored in any of these assays.
pPAFAH FP inh: pPAFAH enzyme inhibitors, primary screen, biochemical, fluorescence polarization, human. recombinant pPAFAH, FP-rhodamine probe fluorescence polarization. inhibition, % at 3.39 µM. Platelet-activating factor acetylhydrolase (Homo sapiens), Q13093. hit rate 1.5% among 330,000;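 active = inhibition above the mean inhibition across the screen plus 3 SD, cut at about 25% in these data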;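 also: inhibitors block binding of the rhodamine activity-based probe so polarization drops; 0% = enzyme with DMSO and 100% = wells lacking pPAFAH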
PfM18AAP inh: PfM18AAP inhibitors, malaria aminopeptidase, primary screen, biochemical, QFRET, recombinant enzyme; H-Glu-NHMec fluorogenic cleavage; hit rate 1.2% among 290,000; inhibition, % at 7.35 µM; AID 1822, 2009;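 active = inhibition above the campaign mean inhibition over all tested compounds plus 3 SD, cut at about 28% in these data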;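 also: 0% = plate median of test compound wells and 100% = 2 mM ZnCl2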
PAFAH1B2 inh: PAFAH1B2 enzyme inhibitors, primary screen, biochemical, fluorescence polarization, human | hit rate 1.2% among 340,000 | AID 492953, 2010 | recombinant PAFAH1B2, FP-rhodamine activity probe | inhibition, % at 3.39 µM | Platelet-activating factor acetylhydrolase IB subunit alpha2 (Homo sapiens), P68402;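 active = inhibition above the mean of all tested compounds plus 3 SD, cut at about 24% in these data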;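 also: 0% = enzyme with DMSO and 100% = wells lacking PAFAH1B2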
Target sequence (P68402 whole entry, looked up): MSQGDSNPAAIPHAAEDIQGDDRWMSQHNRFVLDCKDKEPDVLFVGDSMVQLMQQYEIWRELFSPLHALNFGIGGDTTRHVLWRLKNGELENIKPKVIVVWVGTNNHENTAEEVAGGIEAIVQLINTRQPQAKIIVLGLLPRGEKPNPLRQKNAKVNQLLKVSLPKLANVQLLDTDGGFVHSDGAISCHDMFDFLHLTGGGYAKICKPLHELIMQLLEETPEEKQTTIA
Pemphigus Ab inh: inhibitors of pemphigus antibody binding to DSG3, primary screen, biochemical, bead-based, flow cytometry, scFv-GFP; Desmoglein-3 (Homo sapiens), P32926; DSG3-coupled beads, scFv-anti-DSG3-GFP binding; stronger effect = lower value; AID 588358, 2011; hit rate 0.48% among 310,000; binding (percent of control), % at 10 µM;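 active = binding more than 3 SD below its plate's average and above zero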
PAFAH2 inh: PAFAH2 enzyme inhibitors, primary screen, biochemical, fluorescence polarization, human; recombinant PAFAH2, FP-rhodamine activity probe; inhibition, % at 3.39 µM; hit rate 0.99% among 340,000;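 active = inhibition above the mean over all tested compounds plus 3 SD, cut at about 30% in these data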;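 also: inhibitors block probe labeling of enzyme so polarization drops; 0% = enzyme with DMSO and 100% = wells lacking PAFAH2 protein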
PAFAH1B3 FP inh: PAFAH1B3 enzyme inhibitors, primary screen, biochemical, fluorescence polarization, human. recombinant PAFAH1B3, FP-rhodamine probe. hit rate 0.28% among 340,000. AID 492972, 2010. Platelet-activating factor acetylhydrolase IB subunit alpha1 (Homo sapiens), Q15102. inhibition, % at 3.39 µM;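 active = inhibition above the screen-wide average of all tested compounds plus 3 SD, cut at about 25% in these data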;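 also: 0% = enzyme with DMSO only and 100% = wells lacking PAFAH1B3 protein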
Target sequence (Q15102 whole entry, looked up): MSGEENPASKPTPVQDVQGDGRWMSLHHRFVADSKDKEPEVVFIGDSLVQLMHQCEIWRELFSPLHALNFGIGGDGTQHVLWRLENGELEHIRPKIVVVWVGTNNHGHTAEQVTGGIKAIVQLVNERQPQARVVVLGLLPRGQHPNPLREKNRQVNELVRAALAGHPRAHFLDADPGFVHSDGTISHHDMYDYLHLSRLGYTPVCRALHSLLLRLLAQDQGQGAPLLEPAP
Starred values were filed as active, the others as inactive; ? = inconclusive; . = not tested or not shown.

SMILES	pPAFAH FP inh	PfM18AAP inh	PAFAH1B2 inh	Pemphigus Ab inh	PAFAH2 inh	PAFAH1B3 FP inh
COc1ccc(NC(=O)CSc2nnc(C)s2)cc1S(=O)(=O)N1CCOCC1	2.6	.	-0.1	106.0	2.2	-2.7
CCOC(=O)C1CC2=C(CC(C)(C)CC2=O)N(CCOC)C1=O (stereo unspecified)	.	.	3.9	103.4	2.3	9.4
CN1CCC(=O)N(CCSc2ccc(Br)cc2)CC1	7.6	.	25.8*	103.0	11.7	11.3
CCOC(=O)c1c(-c2ccccc2)csc1NC(=O)/C(C#N)=C/c1ccc(OC)c(OC)c1	16.8	-4.6	-0.3	102.9	-6.6	-3.0
O=S(=O)(Nc1cccc(-c2cn3ccsc3n2)c1)c1ccc(F)cc1	32.2*	4.6	7.2	.	4.7	14.3
Cc1ccc(OCC(=O)Nc2nnc(S(=O)(=O)N3CCC(C)CC3)s2)cc1	14.8	10.3	22.3	74.4*	13.7	10.9
COCC(C)n1c(C)cc(C(=O)COC(=O)c2nn(C)c(=O)c3ccccc23)c1C (stereo unspecified)	1.0	.	2.5	63.5*	1.9	17.5
COC(=O)[C@H]1C[C@H](OC(=O)Nc2cccs2)[C@@]2(O)CN(S(=O)(=O)c3ccc(C)cc3)CC2[C@H]1C(=O)OC (stereo partly specified)	.	.	.	106.6	.	.
CC(=O)Nc1cccc(C(=O)OCC(=O)NNC(=O)c2ccc([N+](=O)[O-])cc2)c1	-1.8	.	2.8	106.5	10.9	-3.6
COc1cc(-c2nnc(NC(=O)CS(=O)(=O)c3ccc(C)cc3)o2)cc(OC)c1OC	4.8	.	5.8	98.0	1.0	2.4
Nc1nnc(CC(=O)N/N=C/c2cccc(OCCOc3ccccc3)c2)s1	-7.6	-6.7	1.0	90.3	17.6	1.8
CC1(C)CC(=O)C2=C(C1)OC(N)=C(C#N)[C@@H]2c1ccccc1[N+](=O)[O-]	9.6	29.0*	1.9	118.1	11.4	7.1
N#Cc1c(N)sc(=S)c2c1CCN(Cc1ccccc1)C2	40.4*	.	.	.	.	.
C[C@H](CO)N1C[C@H](C)[C@@H](CN(C)C(=O)c2ccncc2)OCc2cnnn2CCCC1=O	.	.	.	96.7	.	.
CCOC(=O)c1c(-c2ccc(OC)cc2)csc1/N=C/C1C(=O)CCCC1=O	-6.2	33.5*	-1.8	105.4	-13.6	2.5
CCCCOc1ccc(C2CCC(C(C)=O)C(C)C2)cc1 (stereo unspecified)	4.9	-14.8	5.3	88.9	-4.1	5.3
CCOc1ccc(N2C(=O)S/C(=C\c3cc(OC)c(OC)c(OC)c3)C2=O)cc1	1.2	-3.2	.	102.2	.	.
O=C(c1cnn2c(C(F)F)cc(-c3ccccc3)nc12)N1CCCc2ccccc21	-4.5	-9.7	3.3	102.1	-9.5	3.8
ONC(=Nc1cccc(C(F)(F)F)c1)c1cccnc1	0.8	20.1	6.6	.	3.9	8.6
Cc1ccc(NC(=O)Nc2nc(-c3ccc(C)s3)cs2)cc1	-0.5	28.1*	6.5	100.6	-1.2	8.1
CC(=O)N(C(C)=O)c1ccc(Oc2ccc(Oc3ccc(N(C(C)=O)C(C)=O)cc3)cc2)cc1	.	.	.	99.0	.	.
Cc1c(N=C2C=C(Br)C(=O)C(Br)=C2)c(=O)n(-c2ccccc2)n1C	.	21.6	35.0*	?	15.7	2.5
CSc1nc(NCCOCCO)c2sc3nc(-c4ccco4)c4c(c3c2n1)CCC4	29.1*	4.8	2.3	105.7	7.5	11.6
COC(=O)C1CSc2[nH]c(=O)sc2C1c1ccccc1 (stereo unspecified)	2.5	0.1	27.9*	93.4	10.7	3.1
COc1ccc(CNC(=O)COc2ccc(S(=O)(=O)N3CCCCC3)cc2)cc1	27.5*	-2.1	-0.9	104.7	2.0	2.2
O=C(CCCOc1ccccc1)N1CCN(S(=O)(=O)c2ccc(Cl)cc2)CC1	7.0	.	29.5*	99.1	2.9	8.8
CCOc1cccc(CNc2ccc(O)cc2)c1OCc1ccc(Cl)cc1Cl	31.2*	2.9	9.8	.	3.8	16.1
CN(C)c1ccc(C#Cc2ccc3cc(CCCO)oc(=O)c3c2)cc1	3.8	.	-3.5	84.2*	2.0	8.3
O=C(CCC(=O)N(CC(=O)NC1CCCC1)Cc1ccccc1Cl)Nc1nccs1	2.4	-16.3	8.2	100.3	2.6	1.8

Screening results deposited in PubChem by several laboratories.
